Most compounds without a hit are left out; they make up all but 4.6% or so of the library.
tim10-1 inh – growth inhibitors of tim10-1 mutant yeast, primary screen, luminescence, uHTS. inhibition, % at 20 µM. AID 463190, 2010. hit rate 2.2% among 330,000. S. cerevisiae tim10-1 ts strain growth, BacTiter-Glo, 24 h;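 active = inhibition of at least 40%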;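 also: mutant grown at 25 °C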
tim23-1 inh – growth inhibitors of tim23-1 mutant yeast, primary screen, luminescence, uHTS. inhibition, % at 20 µM. hit rate 1.3% among 330,000. S. cerevisiae tim23-1 growth, BacTiter-Glo luminescence, 24 h;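 active = growth inhibition of the mutant yeast at or above 50%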;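 also: temperature-sensitive mutant grown at 25 °C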
TIM10 inh – growth inhibitors of isogenic TIM10 control yeast, primary screen, counter-screen for tim10-1 yeast inhibitor project, luminescence, uHTS | S. cerevisiae TIM10 strain growth, BacTiter-Glo luminescence, 24 h | inhibition, % at 10 µM | hit rate 1.4% among 330,000;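 active = inhibition of 40% or more at the single tested concentration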;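 also: wild-type TIM10 isogenic control strain grown at permissive 25 °C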
SKKanGAS inh – S. pyogenes SKKanGAS growth inhibitors in kanamycin, primary screen, streptokinase expression inhibitor project, SKKanGAS strain, BacTiter-Glo luminescence; 6 h; inhibition, % at 7.5 µM; hit rate 1.3% among 300,000;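 active = mean replicate score, as percent of positive control median, at least 50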;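 also: strain carries kanamycin resistance gene driven by streptokinase promoter and grows in 40 µg/ml kanamycin; loss of luminescence reflects streptokinase promoter inhibition or plain growth inhibition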
PfHsp90 set2 – growth inhibition of PfHsp90-expressing yeast, primary screen, antimalarial PfHsp90 inhibitor project, S. cerevisiae, BacTiter-Glo luminescence, single point, set 2 | BacTiter-Glo ATP, 48 h; yeast lacking PDR1 and PDR3 efflux regulators | inhibition, % at 9.4 µM | hit rate 0.32% among 310,000;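 active = every replicate shows inhibition above about 80%, whatever the replicate mean, limit read from the data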
V-ATPase pH – regulators of yeast V-ATPase proton pumping, primary screen, pHLuorin cytosolic pH fluorescence. S. cerevisiae. response, % at 10 µM. hit rate 0.37% among 350,000; in the data active = response mostly above about 7.3%, no sharp cut-off; inactive = mostly below about 5.4%; also: actives read high
tim10-1 conf – growth inhibitors of tim10-1 mutant yeast, confirmation, single concentration, luminescence, S. cerevisiae. shares compounds with tim10-1 inh. S. cerevisiae tim10-1 ts strain growth, BacTiter-Glo, 24 h. inhibition, % at 20 µM. hit rate 56% among 7,400;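 active = inhibition of yeast growth at or above a set limit in either of two repeat tests at 20 µM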;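 also: tim10-1 mutant grown at permissive 25 °C to find synthetic lethal compounds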
tim10 confirm – growth inhibitors of wild-type TIM10 yeast, confirmation, counter-screen for tim10-1 synthetic lethality project, single concentration, luminescence, S. cerevisiae; shares compounds with TIM10 inh; S. cerevisiae tim10 strain growth, BacTiter-Glo luminescence, 24 h; inhibition, % at 10 µM; hit rate 63% among 4,600;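 active = inhibition of yeast growth at or above a set limit in either of two replicates at 10 µM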; also: this counterscreen used the strain with wild-type TIM10
Hits are given with their value; n = inactive; x = not tested or not shown.

SMILES	tim10-1 inh	tim23-1 inh	TIM10 inh	SKKanGAS inh	PfHsp90 set2	V-ATPase pH	tim10-1 conf	tim10 confirm
O=C(NNC(=S)NC(=O)c1ccccc1[N+](=O)[O-])c1ccccc1Cl	n	n	n	n	n	n	x	x
COC(=O)N/N=C/c1cccs1	n	n	n	n	n	n	x	x
CC1C/C(=C/c2ccncc2)C(=O)/C(=C/c2ccncc2)C1 (stereo not drawn)	44	n	84	n	98	n	39	89
CCOC(=O)c1c(N)sc(C(O)(C(F)(F)F)C(F)(F)F)c1-c1ccc(F)cc1	43	n	41	n	n	x	n	n
COc1cc(C(=O)/C=C/c2cccnc2)c([N+](=O)[O-])cc1OC	42	n	41	n	n	n	39	33
N/C(Cc1ccc([N+](=O)[O-])cc1)=N\OC(=O)Cc1ccc(Cl)cc1	65.7	n	40.7	n	n	n	n	76.6
Cc1nn2c(NCCN3CCOCC3)c3c(nc2c1-c1ccccc1)CCCC3	n	n	n	n	n	n	x	x
OC(CNCC(c1ccc(Cl)cc1Cl)c1c[nH]c2ccccc12)c1ccccc1 (stereo not drawn)	54	n	59	80	x	n	n	61
CC(O)(CC(=O)CC(=O)c1ccccc1)c1ccccc1 (stereo not drawn)	x	x	x	x	x	n	x	x
O=[N+]([O-])c1ccc(N/N=C\c2cccn2-c2ccccc2)nc1	n	n	43.3	n	n	n	x	n
O=C(N/N=C/c1sc(N2CCCCC2)nc1-c1cccs1)C1CC1	47	n	47	n	n	n	36	36
CC(C)Cn1c(=O)c2sccc2n2c(CCCC(=O)NC3CCN(Cc4ccccc4)CC3)nnc12	n	n	n	n	n	n	x	x
CCCCCCN1C[C@H](n2cc(-c3ccc(F)cc3)nn2)[C@@H](O)C[C@@H]1c1ccc(Cl)cc1	x	x	x	x	x	n	x	x
Cc1cc2ncn(-c3ncnc4scc(-c5ccccc5)c34)c2cc1C	50	n	41	n	n	n	45	37
CC(C)(C)c1ccc(-c2nnc(SCC(=O)NC3CC3)o2)cc1	n	n	n	x	n	n	x	x
Cc1ccc(S(=O)(=O)N(C)C)cc1NC(=O)COC(=O)c1sc2cc(Cl)ccc2c1Cl	n	n	n	n	n	n	x	x
Fc1ccc2c(c1)C(c1ccc(N3CCOCC3)cc1)=NNC(c1cccs1)=N2	41.5	n	54.7	n	x	n	n	35.8
O=C(CSc1nnc(Cc2ccccc2)o1)Nc1ccc(N2CCOCC2)cc1	n	n	n	x	n	n	x	x
COc1ccccc1N1CCN(C(=O)c2cc(-c3ccc4c(c3)OCO4)on2)CC1	n	n	n	n	n	n	x	x
Cc1ccc(/C=C/C(=O)Nn2cnnc2)cc1	55.7	n	41.7	n	n	n	n	38.8
Cc1ccc2cccc(NC(=S)NC(=O)c3ccn(C)n3)c2n1	41.4	n	47.9	n	n	n	n	44.8
CC1(OC(=O)c2ccco2)C(=O)C=C2C=C(c3ccsc3)OC=C2C1=O (stereo not drawn)	n	n	n	n	x	x	x	x
O=C(NC1=NCCS1)c1cccc(Br)c1	n	n	n	n	n	n	x	x
N#C/C(=C\C=C\c1ccccc1[N+](=O)[O-])C(=O)NC1CCCCC1	55	n	43	n	x	n	47	53
O=S(=O)(c1cccc(-c2nc3ccccc3s2)c1)N1CCCC1	48	n	44	n	n	n	34	42
SMILES	tim10-1 inh	tim23-1 inh	TIM10 inh	SKKanGAS inh	PfHsp90 set2	V-ATPase pH	tim10-1 conf	tim10 confirm
Clc1ccc(Nc2nc(C3CC3)cs2)cc1	54	n	43	n	n	n	49	n
CCCCN1C(=O)N(c2ccccc2Cl)C(C)(O)CC1(C)C (stereo not drawn)	n	n	n	n	n	n	x	x
CC(C)(C)c1ccc(-c2cc(-c3ccccc3O)[nH]n2)cc1	49.2	n	40.9	104.2	n	n	42.1	n
Cc1cc(-c2nnc3n2N=C(c2ccc(-c4ccccc4)cc2)CS3)n[nH]1	n	n	n	n	n	n	x	x
COc1ccc2nc(N/C(N)=N/C(=S)Nc3cccc(C)c3)nc(C)c2c1	n	n	n	n	n	n	x	x
Cc1c(Cl)cnc(NC(=O)COC(=O)c2ccc([N+](=O)[O-])s2)c1Cl	49.0	n	65.8	n	n	n	n	81.8
CC(C)(C)OC(=O)C[C@@H]1C/C=C\C[C@H](CC(=O)N(CCO)Cc2ccccc2)C(=O)NCCOC1=O	n	n	n	x	n	n	x	x
Cc1ccc2c(c1)/C(=C/c1ccccc1)C(=O)N2	54.6	n	49.3	n	n	n	38.6	62.1
CC(C)NC(=S)N/N=C/c1sc(N2CCCCC2)nc1-c1cccs1	53	n	50	n	n	n	48	35
CN(C)c1ccc(/C=N/NC(=S)NCc2ccccc2)cc1	43	n	55	n	x	n	32	44
O=C(Nc1ccccc1C(=O)NC1CC1)c1ccccc1	n	n	n	x	n	n	x	x
Cc1ccc(C(c2nnnn2CCc2ccccc2)N2CCC(C)CC2)cc1 (stereo not drawn)	44.9	n	46.9	n	n	n	35.9	n
C/C(=N\NC(=S)NCc1ccccc1)c1ccc(Br)cc1	49	n	n	n	n	n	n	32
N#C/C(=C/c1ccc2c(c1)OCO2)C(=O)NCCc1c[nH]c2ccccc12	63	n	63	n	n	n	58	56
CS(=O)(=O)c1ccc(C(=O)OCc2nnc(-c3ccc(Cl)cc3)o2)cc1[N+](=O)[O-]	58.7	n	51.5	n	x	n	55.7	41.0
Cc1cc(C)cc(NC(=O)Cc2ccc(S(=O)(=O)N3CCCC3)s2)c1	n	n	n	x	n	n	x	x
COc1ccc(CCC(=O)OCC(=O)NCc2ccccc2)cc1	n	n	n	x	n	n	x	x
Oc1ccc(Cl)cc1-c1cc(-c2cccc(Br)c2)n[nH]1	48.3	n	53.1	53.7	n	n	37.2	49.0
Cc1cc(-c2nnc(-c3ccccc3)c(-c3ccccc3)n2)c(C)o1	48	n	52	n	n	n	46	n
COc1cccc(CCc2nnc(N)s2)c1	n	n	n	n	n	n	x	x
Cc1cc(NS(=O)(=O)c2ccc(NC(=O)CSc3nc4sc(C(=O)O)c(C)c4c(=O)[nH]3)cc2)no1	n	n	n	n	n	n	x	x
CC(C)Cn1c(=S)[nH]c2cc(Cl)ccc21	43	n	50	n	n	n	n	n
CCOc1ccc(S(=O)(=O)N2CCC(C(=O)NCc3ccncc3)CC2)cc1C	n	n	n	n	n	n	x	x

Assay outcomes from PubChem.
